GLS inh – inhibitors of human glutaminase (GLS); O94925; GLS enzymatic activity, qHTS titration; Potency, µM (highest dose often 45.5 µM), inactives show at the highest dose activity change, negative = inhibition, usual class: inhibitors; 0.21% of 410,000 active; further: on the % scale 0 is the no-effect control and ±100 the full control effect
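Coupled fluorescence readout: glutamate oxidase/HRP/Amplex Red detect glutamate formed by hKGA from L-glutamine (1 mM solution added). Buffer 45 mM KH2PO4 pH 8.2, 0.02% Tween-20; reads at t0 and 30 min RT.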
HP1b binding inh – blocks HP1-beta chromodomain binding to methylated histone tails; P83916; 0.56% of 390,000 active; AID 540317; AlphaScreen HP1-beta / biotin-H3K9me3 peptide binding; Potency, µM (doses to about 114 µM), for the others: top-dose activity change, negative = inhibition, usual class: inhibitors; further: nearly all actives have a fitted effect of over 70% in size
Target sequence (P83916 whole entry, looked up): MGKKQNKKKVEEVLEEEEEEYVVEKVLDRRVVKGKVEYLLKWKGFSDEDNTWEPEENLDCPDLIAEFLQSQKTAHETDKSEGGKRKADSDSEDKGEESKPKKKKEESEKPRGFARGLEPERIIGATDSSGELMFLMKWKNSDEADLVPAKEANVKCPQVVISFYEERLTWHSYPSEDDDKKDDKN
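HP1-beta protein (50 nM final) preincubated 30 min at room temperature with biotinylated H3(1-18)K9me3 peptide (50 nM) in PBS pH 7.4, 0.01% Tween-20, then compound added for 30 min. AlphaScreen streptavidin donor/nickel chelate acceptor beads (10 ug/mL final), 30 min dark, luminescence read.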
G9a block – blocks human histone lysine methyltransferase G9a; Q96KQ7; G9a H3K9 monomethylation, AlphaScreen, 2 h; Potency, µM (top dose mostly 102 µM), without a hit: top-dose activity, negative = inhibition, hits mostly inhibitors; 8.8% of 350,000 active; further: on the % scale 0 is the no-effect control and ±100 the full control effect; nearly all actives have a fitted effect of over 75% in size
Target sequence (Q96KQ7 913-1193 limits assumed): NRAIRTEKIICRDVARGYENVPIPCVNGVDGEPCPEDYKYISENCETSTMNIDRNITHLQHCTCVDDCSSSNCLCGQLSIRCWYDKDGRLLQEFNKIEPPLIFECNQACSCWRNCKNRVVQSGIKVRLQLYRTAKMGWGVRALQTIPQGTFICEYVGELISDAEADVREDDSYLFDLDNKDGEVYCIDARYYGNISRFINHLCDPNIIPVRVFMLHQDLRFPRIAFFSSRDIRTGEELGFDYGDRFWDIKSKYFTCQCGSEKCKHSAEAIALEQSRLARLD
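Quantitative HTS format: methyltransferase activity on a biotin-tagged H3K9 peptide is measured by AlphaScreen, using a rabbit anti-monomethyl-H3K9 antibody with streptavidin donor and anti-IgG acceptor beads. Final levels are 20 nM enzyme, 500 nM peptide, 20 uM SAM; 2 h RT.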
BAZ2B inh – inhibitors of human BAZ2B bromodomain; AID 504333; Q9UIF8; 4.4% of 360,000 active; AlphaScreen BAZ2B-H3K14Ac peptide displacement; Potency, µM (series often up to 114 µM), without a hit: at the highest dose activity change, negative = inhibition, most hits filed as inhibitors; further: on the % scale 0 is the no-effect control and ±100 the full control effect; nearly all actives have a fitted effect of over 60% in size
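AlphaScreen displacement: compounds (up to 110uM) incubated 30 min at room temperature with a preformed 50 nM BAZ2B/50 nM biotinylated H3K14Ac peptide complex in PBS pH 7.4 with Tween-20. Donor and acceptor beads at 10 ug/mL final added, 20 min light-protected before reading.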
L3MBTL1 inh – blocks human L3MBTL1 | Q9Y468 | 0.66% of 230,000 active | Potency, µM (highest dose often 57.1 µM), without a hit: at the top dose activity, negative = inhibition, actives largely listed as inhibitors | AlphaScreen L3MBTL1–H3K9me1 peptide binding; further: on the % scale 0 is the no-effect control and ±100 the full control effect; nearly all actives have a fitted effect of over 60% in size
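L3MBTL1 (50 nM) pre-complexed 30 min with biotinylated H3(1-15)K9me1 peptide (75 nM), then compounds added for 30 min at room temperature; AlphaScreen streptavidin donor/nickel chelate acceptor beads (10 ug/mL final) read after 30 min dark incubation.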
JMJD2A Tudor inh – JMJD2A Tudor domain (human) inhibition. O75164. 4.4% of 390,000 active. Potency, µM (doses to about 114 µM), inactives show at the top dose activity change, negative = inhibition, most hits filed as inhibitors. AlphaScreen JMJD2A-Tudor / H3K4me3 peptide binding; further: on the % scale 0 is the no-effect control and ±100 the full control effect; nearly all actives have a fitted effect of over 50% in size
Active calls of the source: *; ? = inconclusive; . = no result shown; ! = not active in a repeat; [ ] = another dose, or the depositor's remark. Sampled rows, rich in hits. Any-hit rate of the full collection: about 10%. The call rests on the fitted dose curve; in most records, active means well fitted curve in the direction sought with a large enough effect; inconclusive means small, poorly fitted or top-dose-only effect, or another doubt; inactive means no such curve, though single readings can be large; an effect the other way counts as inactive or inconclusive. Potency means the concentration at half of the fitted maximal effect.

SMILES	GLS inh	HP1b binding inh	G9a block	BAZ2B inh	L3MBTL1 inh	JMJD2A Tudor inh
COc1cc(CN2CCCC(C(=O)c3ccc4c5c(cccc35)CC4)C2)cc(OC)c1O (stereo unspecified)	19%	-20%	32µM*	40µM*	-13%	?
Cc1cccc(C(=O)NC(=S)NNC(=O)Cc2ccccc2)c1	23%	1%[57 µM]	7.1µM*	2%	19%	-30%
COc1ccc(C=NNc2nc3ccccc3s2)cc1	-12%	-22%	.	.	.	-24%
Cc1[nH]n(-c2ccc(Cl)cc2)c(=O)c1C=Nc1ccc(S(=O)(=O)N2CCOCC2)cc1	-8%	-6%	50µM*	-34%	-13%	-29%
Cc1ccc2nc(SCc3nc(-c4ccc(Cl)cc4)no3)[nH]c2c1	-8%	75%	27%[59 µM]	-4%	.	-7%
O=C(/C=C/c1ccco1)NC(=S)Nc1cc(-c2nc3ccccc3s2)ccc1Cl	2%	8%	1%[59 µM]	6%	?	?
COc1ccc(CCNCC(=O)N2C(C)CCCC2C)cc1OC (stereo unspecified)	3%	?	-10%	79µM*	3%	0.79µM*
CC1=NN(c2ccccc2)C(=O)/C1=C\N(O)c1ccccc1	1%	30%	.	-11%	-1%	?
CCOC(=O)CSc1nnc(NC(=O)CN2CCCCC2)s1	34%	23%	5%[12.7 µM]	-4%	.	50µM*
COc1ccc(N2CCN(c3nc(Cl)nc(N4CCOCC4)n3)CC2)cc1	32%	-26%	7.9µM*	-7%	?	?
CCc1ccc(S(=O)(=O)c2nnn3c2nc(Nc2cc(OC)ccc2OC)c2sccc23)cc1	-2%	21%	-20%[59 µM]	-10%	.	-12%
Clc1ccccc1N=Nc1ccccn1	-9%	-21%	.	.	.	?
COc1ccc2c(CC(=O)OCC(=O)Nc3ccc(S(N)(=O)=O)cc3)coc2c1	6%	6%	11%[12.7 µM]	-10%	.	-32%
Cc1ccc(NC(=O)CCc2nc3sc4c(c3c(=O)[nH]2)CCCC4)c(Br)c1	0%	2%	?	50µM*	-27%	?
N#Cc1c(-c2ccncc2)c2c([nH]c1=S)CCCC2	-9%	-30%	2.2µM*	?	-3%	2.2µM*
O=C(Nc1nnc(S(=O)(=O)N2CCOCC2)s1)c1ccccc1F	0%	38%	43%	22%	.	-7%
CC1(C)CCCC2=C1CC1C(=O)N(O)C(=O)C1C2 (stereo unspecified)	20%	28%	-1%	19%	2%	-2%
COc1ccc(NC(=O)c2c[nH]n3c(=O)cc(C4CCN(C(=O)OC(C)(C)C)CC4)nc23)cc1Cl	-10%	17%	45µM*	?	.	-27%
COc1cccc(C(=O)NCCS(=O)(=O)N2CCCC2)c1	1%	20%	32µM*	-2%	2%	-8%
COc1ccc(C(=O)NNC(=O)CCC(=O)NNC(=O)c2ccc(OC)cc2)cc1	-5%	37%	7.9µM*	50µM*	.	-18%
CC(=O)c1sc2nc(-c3cccs3)ccc2c1N	13%	-3%	1.6µM*	2%	.	25µM*
O=C(Nc1nnc(SCc2cc(=O)n3cc(Cl)ccc3n2)s1)c1cccc(F)c1	0%	28%[57 µM]	-2%[59 µM]	5%	.	9%
Cc1occc1-c1nnc(SCC(=O)NCCc2ccccc2)o1	3%	-18%	-1%	-23%	-3%	-24%
CN(C)CCCN1c2ccccc2Sc2ccc3ccccc3c21	22%	7%	.	.	.	-33%
Cc1cccc(/C=N/n2c(COc3ccccc3)n[nH]c2=S)c1	7%	4%	3.2µM*	?	.	?
SMILES	GLS inh	HP1b binding inh	G9a block	BAZ2B inh	L3MBTL1 inh	JMJD2A Tudor inh
CC(C)c1nnc2c(N(C)S(=O)(=O)c3ccccc3)nc3ccccc3n12	-1%	37%	-1%	-3%	.	-10%
COc1ccc(NC(=O)c2cccc(NC(=O)c3ccccc3)c2)cc1	1%	31%	1%[59 µM]	-24%	-7%	-6%
Clc1ccc(OCCn2cnc(Cl)c2Cl)cc1	0%	?	50µM*	?	-13%	-31%
Cc1ccc(-n2ncc(C(=O)Nc3cc(Cl)ccc3Cl)c2C2CCNCC2)cc1	-29%	11%	45µM*	-10%	.	?
CC1(C)CC2CC(C)(CN2CC(O)c2ccccc2)C1 (stereo unspecified)	13%	-25%	22µM*	?	.	5.6µM*
O=C(c1cccc(F)c1)N1CCN(C2CCCCC2)CC1	26%	?	22µM*	50µM*	.	22µM*
COc1cccc(-c2ccc3ncnc(Nc4ccccc4)c3c2)c1	.	.	-39%[0.501 µM]	.	.	.
Cc1cc(C(=O)COC(=O)c2ccc(CO)cc2)c(C)n1CC1COc2ccccc2O1 (stereo unspecified)	-8%	1%	4µM*	?	-17%	-27%
NC(=O)c1cc([N+](=O)[O-])c(Cl)cc1NCc1ccncc1	3%	23%	22%[2.33 µM]	0%	2%	-25%
CNC(=O)c1ccc(NC(=O)CN2c3cccc4cccc(c34)S2(=O)=O)cc1	5%	-3%	45µM*	0%	3%	-16%
O=c1c2sc3ccccc3c2n(Cc2cccc(C(F)(F)F)c2)c(=O)n1Cc1ccc(F)cc1	1%	76%	31%[59 µM]	23%	.	-21%
CCOC(=O)c1sc(NC(=O)CSc2nnc(-c3ccco3)n2CC)c(C(=O)OCC)c1C	1%	-9%	18µM*	?	-3%	-34%
Nc1c(C(=O)Nc2ccc(Cl)c(C(F)(F)F)c2)sc2nc(-c3ccncc3)ccc12	-6%	32%	-9%[59 µM]	2%	.	-15%
O=C(Nc1ccc(N2CCN(Cc3ccccc3)CC2)cc1)c1ccco1	36%	-15%	79µM*	-32%	.	?
O=C(c1ccccc1)c1ccc(O)cc1O	13%	21%	-42%	14%	.	-16%
Cc1ccc(C)c(/C=N/n2cc(-c3ccccc3)[nH]c2=S)c1	?	0%	4µM*	-38%	-15%	?
Cc1ccc(C)c(N2CCN(S(=O)(=O)c3cn(C)c(C)n3)CC2)c1	-14%	8%[57 µM]	3%[59 µM]	-8%	.	-16%
Cc1ccc(-c2nc3ccccc3c(=O)n2NC(=O)c2cccs2)cc1	15%	29%	-14%[59 µM]	18%	17%	?
Cc1ccc(NC(=O)CN2C(=O)C(c3ccc(F)cc3)=NC23CCCCC3)c(C)c1	1%	49%	0%[59 µM]	7%	.	7%
CC(=O)c1ccc(N2CCN(c3ccc4cc(S(=O)(=O)N5CCC(C)CC5)ccc4n3)CC2)cc1	-20%	40%	18µM*	?	.	?

Compound activity as filed in PubChem BioAssay.
